Inconclusive results are not listed. Entries that show only a call come without a potency. Activity calls are given as the source filed them. Unless noted, calls come from the whole dose curve; as a rule, active = well fitted curve in the direction sought with a large enough effect in the repeat runs; inconclusive = weak or mixed curves; inactive = no such curve, though single readings can be large; an effect the other way counts as inactive or inconclusive.
Key:
[1] = A CellTox Green Cytotoxicity Assay to monitor cytotoxicity in HEK293 cells - 32 hour (AID 1224881); note: nearly all actives have a fitted effect of over 40% in size
Outline: (§1)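 Fluorescence from a DNA-binding dye excluded by viable cells was measured repeatedly in the same HEK293 wells (600 cells/well) during continuous compound exposure at 37 C. Each assay gives one read point: 0, 8, 16, 24, 32 or 40 h.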

[2] = A CellTox Green Cytotoxicity Assay to monitor cytotoxicity in HepG2 cells - 0 hour (AID 1224882); note: nearly all actives have a fitted effect of over 35% in size
Outline: (§2)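 Real-time cytotoxicity: fluorescence of a cell-impermeant cyanine dye binding DNA of dead HepG2 cells, measured repeatedly (0–40 h) during compound exposure at 37 C. Cells seeded 600/well with reagent, dosed after 5 h.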

[3] = A CellTox Green Cytotoxicity Assay to monitor cytotoxicity in HepG2 cells - 32 hour (AID 1224883); note: nearly all actives have a fitted effect of over 50% in size
Outline: as §2

[4] = A CellTox Green Cytotoxicity Assay to monitor cytotoxicity in HEK293 cells - 8 hour (AID 1224884); note: nearly all actives have a fitted effect of over 35% in size
Outline: as §1

[5] = qHTS RealTime-Glo MT Cell Viability Assay in HepG2 cells - 16 hour (AID 1224885); note: nearly all actives have a fitted effect of over 50% in size
Outline: (§3)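 Luminescence read-out: viable HepG2 cells reduce a prosubstrate to a NanoLuc substrate, giving a signal proportional to live cell number. Reads taken at 0, 8, 16, 24, 32 and 40 h of compound exposure at 37 C.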

[6] = qHTS RealTime-Glo MT Cell Viability Assay in HEK293 cells - 24 hour (AID 1224886); note: nearly all actives have a fitted effect of over 50% in size; note: potency is the fitted concentration of half-maximal effect
Outline: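 Nonlytic real-time viability readout: viable cells convert prosubstrate to NanoLuc substrate, giving luminescence proportional to live cell number. HEK293, 600 cells/well, compound added after 5 h, continuous culture at 37 C.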

[7] = qHTS RealTime-Glo MT Cell Viability Assay in HEK293 cells - 8 hour (AID 1224887); note: nearly all actives have a fitted effect of over 50% in size; note: potency is the fitted concentration of half-maximal effect
Outline: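 Luminescence, which tracks viable cell number through reduction of the prosubstrate to a NanoLuc substrate, was read over continuous 37 C culture. Cells (600/well) were premixed with reagent and rested 5 h before 23 nL of compound in DMSO was pinned.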

[8] = A CellTox Green Cytotoxicity Assay to monitor cytotoxicity in HEK293 cells - 16 hour (AID 1224888); note: nearly all actives have a fitted effect of over 35% in size
Outline: as §1

[9] = qHTS RealTime-Glo MT Cell Viability Assay in HepG2 cells - 0 hour (AID 1224889); note: nearly all actives have a fitted effect of over 50% in size
Outline: as §3

[10] = A CellTox Green Cytotoxicity Assay to monitor cytotoxicity in HepG2 cells - 8 hour (AID 1224890); note: nearly all actives have a fitted effect of over 45% in size
Outline: as §2

[11] = qHTS assay to identify small molecule antagonists of the estrogen receptor alpha (ER-alpha) signaling pathway using the BG1 cell line in the presence of 0.1 nM 17-beta-estradiol - cell viability counter screen (AID 1259241); note: nearly all actives have a fitted effect of over 40% in size
Outline: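 The cell line endogenously expresses full-length ER-alpha and carries four EREs driving luciferase. Cells are cultured 5 days hormone-free, treated 22 hr with compounds and 0.1 nM estradiol, then viability is read by fluorescence.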

[12] = qHTS assay to identify small molecule antagonists of the androgen receptor (AR) signaling pathway using the MDA cell line in the presence of 0.5 nM R1881 - cell viability counter screen (AID 1259242); note: nearly all actives have a fitted effect of over 45% in size
Outline: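 Live-cell protease activity was measured by CellTiter-Fluor fluorescence after 30 min. Before that, MDA-kb2 MMTV-luciferase cells had 16 hr at 37C without CO2, exposed to test compounds and 0.5 nM R1881 final.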

[13] = qHTS assay to identify small molecule phospholipidosis (PLD) inducers (AID 1259344; active = well fitted curve in the direction sought with a large enough effect; an effect the other way counts as inactive or inconclusive)
Outline: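 Read-out is LipidTOX Red fluorescence (ex 595/em 615) imaged in HepG2 cells after 24 h compound exposure at 37 C, with Hoechst nuclear counterstain (ex 352/em 461) allowing per-cell normalisation.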

[14] = qHTS assay to identify small molecule HDAC inhibitors (AID 1259364); note: nearly all actives have a fitted effect of over 45% in size; note: potency is the fitted concentration of half-maximal effect
Outline: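 Luminescence read after 30 min room-temperature HDAC-Glo incubation measures cellular class I/II HDAC activity. Compounds were applied for 2 hr at 37 C to HCT-116 wild-type cells seeded the day before.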

[15] = qHTS assay to identify small molecule HDAC inhibitors - cell viability counter screen (AID 1259365)
Outline: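 Viability readout: CellTiter-Glo luminescence. Wild-type HCT-116 cells, 2hr compound treatment following overnight attachment at 37 C.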

[16] = qHTS assay to identify small molecule agonists of the sonic hedgehog signaling (Shh) pathway - cell viability counter screen (AID 1259366); note: nearly all actives have a fitted effect of over 50% in size
Outline: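 Viability measured fluorometrically (CellTiter-Fluor, 1hr, 37C) in 3T3 Gli1-Luc reporter cells after 23hr compound exposure within a 24hr incubation at 37C/5% CO2.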

[17] = qHTS assay to identify small molecule antagonists of the sonic hedgehog signaling (Shh) pathway - cell viability counter screen (AID 1259367); note: nearly all actives have a fitted effect of over 55% in size
Outline: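 Fluorescence read-out (CellTiter-Fluor, 1 hr at 37C) taken after 23 hr compound treatment of 3T3 Gli1-Luc cells stimulated with conditioned medium. Cells were seeded at 2,000 per well and pre-incubated 4 hr.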

[18] = qHTS assay to identify small molecule agonists of the sonic hedgehog signaling (Shh) pathway (AID 1259368; calls by dose curve;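 note: NIH/3T3-derived 3T3Gli1-Luc cells carrying a stable Gli1-driven firefly luciferase reporter; series mostly up to about 92 µM; nearly all actives have a fitted effect of over 15% in size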)
Outline: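 Luminescence was read after 30 min at room temperature with luciferase reagent. Before that, 3T3Gli1-Luc cells (NIH/3T3 clone, stable Gli1-Luc reporter; 2,000/well) were exposed to compounds for 24 hr at 37C, 5% CO2, compounds being added 4 hr post-plating.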

[19] = target: Estrogen receptor (Homo sapiens) (UniProt P03372); assay: qHTS assay to identify small molecule antagonists of the estrogen receptor alpha (ER-alpha) signaling pathway using the BG1 cell line in the presence of 0.1 nM 17-beta-estradiol (AID 1259244); note: nearly all actives have a fitted effect of over 50% in size
Sequence of Estrogen receptor (Homo sapiens) (P03372 whole entry, looked up): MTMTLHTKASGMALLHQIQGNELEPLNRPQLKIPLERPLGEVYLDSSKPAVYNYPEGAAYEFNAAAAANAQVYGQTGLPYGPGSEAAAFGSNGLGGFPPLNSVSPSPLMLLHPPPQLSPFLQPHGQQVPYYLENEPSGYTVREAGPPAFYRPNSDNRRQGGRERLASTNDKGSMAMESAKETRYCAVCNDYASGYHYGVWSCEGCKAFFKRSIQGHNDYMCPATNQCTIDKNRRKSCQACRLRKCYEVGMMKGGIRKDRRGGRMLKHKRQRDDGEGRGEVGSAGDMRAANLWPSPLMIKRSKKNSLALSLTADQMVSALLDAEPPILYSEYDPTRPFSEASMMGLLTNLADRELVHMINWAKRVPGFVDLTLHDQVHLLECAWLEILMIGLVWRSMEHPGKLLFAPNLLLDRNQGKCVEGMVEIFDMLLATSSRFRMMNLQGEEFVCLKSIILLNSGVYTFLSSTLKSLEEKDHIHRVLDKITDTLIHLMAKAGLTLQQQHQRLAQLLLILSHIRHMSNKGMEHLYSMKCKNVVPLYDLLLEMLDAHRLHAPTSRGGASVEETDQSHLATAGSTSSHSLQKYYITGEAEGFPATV
Outline: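 Luciferase luminescence (ONE-Glo, 30 min at room temperature) was read after 22 hr at 37C exposure to compounds plus 17beta-estradiol at 0.1 nM final. Cells were VM7Luc4E2 with endogenous ER-alpha and an ERE-driven luciferase, pre-cultured 5 days in hormone-depleted medium.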

[20] = target: Androgen receptor (Homo sapiens) (UniProt P10275); assay: qHTS assay to identify small molecule antagonists of the androgen receptor (AR) signaling pathway using the MDA cell line in the presence of 0.5 nM R1881 (AID 1259243); note: nearly all actives have a fitted effect of over 50% in size
Sequence of Androgen receptor (Homo sapiens) (P10275 whole entry, looked up): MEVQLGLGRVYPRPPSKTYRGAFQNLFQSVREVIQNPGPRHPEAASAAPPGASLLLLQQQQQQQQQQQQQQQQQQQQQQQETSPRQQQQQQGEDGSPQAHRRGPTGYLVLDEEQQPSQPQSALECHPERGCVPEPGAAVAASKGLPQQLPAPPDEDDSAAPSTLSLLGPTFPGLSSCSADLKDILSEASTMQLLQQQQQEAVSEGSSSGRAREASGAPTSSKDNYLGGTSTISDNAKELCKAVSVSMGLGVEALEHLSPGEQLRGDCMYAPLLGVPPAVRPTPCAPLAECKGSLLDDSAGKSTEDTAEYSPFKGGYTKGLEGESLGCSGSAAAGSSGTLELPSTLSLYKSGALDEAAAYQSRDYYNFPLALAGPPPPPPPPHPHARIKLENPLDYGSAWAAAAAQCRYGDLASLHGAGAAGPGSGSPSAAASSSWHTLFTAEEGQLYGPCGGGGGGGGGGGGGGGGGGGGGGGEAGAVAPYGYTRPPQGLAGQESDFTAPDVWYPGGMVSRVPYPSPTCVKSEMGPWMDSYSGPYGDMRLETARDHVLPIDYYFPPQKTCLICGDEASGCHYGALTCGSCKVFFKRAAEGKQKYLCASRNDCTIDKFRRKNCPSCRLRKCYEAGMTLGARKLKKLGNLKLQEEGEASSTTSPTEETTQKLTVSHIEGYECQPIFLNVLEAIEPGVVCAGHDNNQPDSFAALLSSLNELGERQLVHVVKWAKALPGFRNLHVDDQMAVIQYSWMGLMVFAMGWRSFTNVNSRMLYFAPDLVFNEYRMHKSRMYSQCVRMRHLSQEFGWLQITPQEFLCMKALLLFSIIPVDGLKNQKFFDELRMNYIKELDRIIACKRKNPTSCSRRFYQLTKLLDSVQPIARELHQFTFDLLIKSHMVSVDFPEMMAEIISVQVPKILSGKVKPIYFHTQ
Outline: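 Luminescent reporter readout (ONE-Glo, 30 min, room temperature) after 16 hr co-treatment of MDA-kb2 cells with test compounds and 0.5 nM R1881 final, at 37C without CO2. The MMTV-driven luciferase responds to both AR and GR.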

Structure (SMILES) | Potency [1] | outcome [2] | Potency [3] | Potency [4] | outcome [5] | Potency [6] | Potency [7] | outcome [8] | Potency [9] | outcome [10] | Potency [11] | outcome [12] | outcome [13] | Potency [14] | outcome [15] | Potency [16] | Potency [17] | outcome [18] | Potency [19] | Potency [20]
Nc1ncnc(Nc2ccccc2)n1 | inactive | inactive | inactive | inactive | inactive | inactive | inactive | inactive | inactive | inactive | inactive | inactive | inactive | 10.6 µM (active) | inactive | inactive | inactive | inactive | – | –
CC(=O)NCCCCCC(=O)O | inactive | inactive | inactive | inactive | inactive | inactive | inactive | inactive | inactive | inactive | inactive | inactive | inactive | inactive | inactive | inactive | inactive | inactive | inactive | –
COCCOCCOCCOCCO | inactive | inactive | inactive | inactive | inactive | inactive | inactive | inactive | inactive | inactive | inactive | inactive | – | inactive | – | inactive | inactive | inactive | inactive | inactive
BrCCCCCBr | inactive | inactive | inactive | inactive | inactive | inactive | inactive | inactive | inactive | inactive | inactive | inactive | – | inactive | inactive | inactive | inactive | inactive | inactive | –
COc1ccc(C2CNC(=O)C2)cc1OC1CCCC1 (configuration not stated) | inactive | inactive | inactive | inactive | inactive | inactive | inactive | inactive | inactive | inactive | inactive | inactive | inactive | inactive | inactive | inactive | inactive | inactive | – | –
O=C(OCC(O)CO)c1ccccc1Nc1ccnc2c(C(F)(F)F)cccc12 (configuration not stated) | inactive | inactive | inactive | inactive | inactive | 4.77 µM (active) | 3.79 µM (active) | inactive | inactive | inactive | inactive | inactive | – | inactive | inactive | inactive | inactive | inactive | inactive | inactive
COC(=O)CCc1ccc(OCC(O)CNC(C)C)cc1 (configuration not stated) | inactive | inactive | inactive | inactive | inactive | inactive | inactive | inactive | inactive | inactive | inactive | inactive | inactive | inactive | – | inactive | inactive | inactive | – | –

— PubChem BioAssay (Tox21)
